The panel holds about 83,000 compounds, 20% with a hit somewhere; the sample as a whole holds those more often.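 48-hour exposure, single concentration, 96-well plates; percent growth endpoint where 0 means no net growth. Active: below 10.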 Activity calls are given as the source filed them.
Legend:
Assay in all cases: NCI-60 one-dose screen, 48 h (100 = growth as untreated, 0 = no growth, -100 = all killed)
Conditions in all cases: 10 µM
[1] = tested on: NCI-H23 lung
[2] = tested on: NCI-H226 lung
[3] = tested on: NCI-H322M lung
[4] = tested on: HOP-62 NSCLC
[5] = tested on: NCI-H460 lung
[6] = tested on: HOP-92 NSCLC
[7] = tested on: NCI-H522 lung
[8] = tested on: A549/ATCC NSCLC
[9] = tested on: 786-0 renal
[10] = tested on: COLO 205 colon
[11] = tested on: DU-145 prostate
[12] = tested on: MALME-3M melanoma
[13] = tested on: MDA-MB-231 breast
[14] = tested on: RXF 393 renal
[15] = tested on: SF-268 CNS
[16] = tested on: SF-295 CNS
[17] = tested on: SF-539 CNS
[18] = tested on: UACC-257 melanoma
[19] = tested on: M14 melanoma

Measured: growth

CC(=O)NCC1=C(C)C=C2C(=O)[C@](C)(O)C3(CC3)C(C)=C21
inactive: [15] 18.3%
active: [1] -76.6% | [2] -72.2% | [3] -30% | [4] -54.4% | [5] 4.33% | [6] -14.1% | [7] -64.8% | [8] -50.3% | [9] -40.8% | [10] -81.4% | [11] -10.7% | [12] -96.3% | [13] -61.5% | [14] -74.7% | [16] -14.5% | [17] -71.1% | [18] -62% | [19] -69.1%

O=C(Cn1cc(CSc2nnc3oc4ccccc4n23)nn1)Nc1ccc(Br)cc1
active: [14] 6.71%
inactive: [1] 62.7% | [2] 45.2% | [3] 86.9% | [4] 38.5% | [5] 101% | [6] 32% | [7] 79.5% | [8] 76.5% | [9] 69.6% | [10] 103% | [11] 92.3% | [12] 87.8% | [13] 35.5% | [15] 37.8% | [16] 43.7% | [17] 29.9% | [18] 88.8% | [19] 98.8%

COc1ccccc1NCc1ccc(CO)n1-c1ccc(C)cc1
inactive: [1] 94.3% | [2] 81.3% | [3] 100% | [4] 88.1% | [5] 111% | [6] 80.5% | [7] 93.7% | [8] 100% | [9] 104% | [10] 120% | [11] 111% | [12] 98.4% | [13] 91.2% | [14] 107% | [15] 94.7% | [16] 100% | [17] 94.7% | [18] 109% | [19] 101%

CC(=O)c1ccc(NC(=O)NCn2c(=O)[nH]c3ccccc3c2=O)cc1
inactive: [1] 103% | [2] 87.3% | [3] 93.8% | [4] 96.3% | [5] 112% | [6] 79.5% | [7] 90.2% | [8] 97.7% | [9] 102% | [10] 109% | [11] 104% | [12] 93.2% | [13] 95.1% | [14] 97.4% | [15] 128% | [16] 92.7% | [17] 90.6% | [18] 98.6% | [19] 110%

Cc1ccc(-c2nc3ccc(C(=O)N=Nc4c(O)[nH]c5ccc(Br)cc45)cc3[nH]2)cc1
inactive: [2] 91.7% | [3] 77.7% | [4] 68.7% | [5] 47.8% | [6] 88.3% | [7] 25% | [8] 87.1% | [9] 36.3% | [10] 61% | [11] 17.2% | [12] 90.5% | [13] 23% | [14] 66.1% | [15] 44.3% | [16] 93.6% | [17] 86.4% | [18] 99.7% | [19] 55.8%
active: [1] -3.58%

O=C(c1ccc(-n2c(=O)[nH]c3ccccc3c2=O)cc1)N1CCOCC1
inactive: [1] 116% | [2] 99.6% | [3] 98.7% | [4] 134% | [5] 109% | [6] 99.8% | [7] 101% | [8] 119% | [9] 99.5% | [10] 110% | [11] 105% | [12] 97.5% | [13] 95.5% | [14] 127% | [15] 88.1% | [16] 102% | [17] 93.8% | [18] 127% | [19] 99.3%

CN1CCN(c2ccc(Nc3nc(N4CCN(S(=O)(=O)c5ccc(F)cc5)CC4)c4sccc4n3)cc2)CC1
active: [1] -64.4% | [2] -74.7% | [3] -88% | [4] -49.6% | [5] -73% | [6] -66.3% | [7] -86.4% | [8] -48.9% | [9] -72.6% | [10] -79.9% | [11] -84% | [12] -97.9% | [13] -94.6% | [14] -89.1% | [15] -72.3% | [16] -88.5% | [17] -100% | [18] -86.1% | [19] -56.9%

COc1ccc(-c2nc(S(=O)(=O)c3ccc(C)cc3)c(S(=O)(=O)CC(=O)N(C)Cc3ccccc3)o2)cc1
inactive: [1] 44% | [2] 78.7% | [3] 93.1% | [4] 82.1% | [5] 82.6% | [6] 27.2% | [8] 84.9% | [9] 22.2% | [10] 45.9% | [11] 35.5% | [12] 16.7% | [15] 64.8% | [16] 78.5% | [17] 36.8% | [18] 67.9% | [19] 35.7%
active: [7] -1.9% | [13] 2.89% | [14] -54.4%

From PubChem BioAssay (NCI)
